Out of some 220,000 compounds screened, about 16,000 (7.3%) were called active. Not shown: some 25% with an inconclusive outcome. Calls come from the whole dose curve; as a rule, active = well fitted inhibition curve with a large enough effect (not every such curve was filed as active); inconclusive = small, poorly fitted or top-dose-only effect, or another doubt; inactive = no such curve, though single readings can be large or run the other way. This excerpt belongs to a sample that is enriched for actives.
molecular target: Aldehyde dehydrogenase 1A1 (Homo sapiens) (UniProt P00352); assay: qHTS Assay for Inhibitors of Aldehyde Dehydrogenase 1 (ALDH1A1); details: Purified ALDH1A1, NADH fluorescence, propionaldehyde substrate; series mostly up to 75.3 µM; activity, negative = inhibition: at the top concentration;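 for activity, negative = inhibition: plate controls were no enzyme wells and a reference inhibitor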
Sequence (P00352 whole entry, looked up): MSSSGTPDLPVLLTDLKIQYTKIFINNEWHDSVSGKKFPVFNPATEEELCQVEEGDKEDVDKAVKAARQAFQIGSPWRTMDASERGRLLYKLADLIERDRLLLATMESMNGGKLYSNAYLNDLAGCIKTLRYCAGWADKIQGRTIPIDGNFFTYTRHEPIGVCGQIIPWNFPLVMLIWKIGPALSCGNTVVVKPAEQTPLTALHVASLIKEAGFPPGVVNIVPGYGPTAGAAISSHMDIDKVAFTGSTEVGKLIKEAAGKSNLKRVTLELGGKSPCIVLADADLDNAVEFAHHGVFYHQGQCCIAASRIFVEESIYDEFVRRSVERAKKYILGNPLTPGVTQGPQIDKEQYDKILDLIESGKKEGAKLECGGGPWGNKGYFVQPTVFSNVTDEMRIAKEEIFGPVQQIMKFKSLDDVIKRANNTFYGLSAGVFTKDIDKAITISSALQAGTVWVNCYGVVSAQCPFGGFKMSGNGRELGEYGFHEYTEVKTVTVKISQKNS
Potency is the fitted concentration of half-maximal effect.

| SMILES | activity, negative = inhibition | Potency |
| --- | --- | --- |
| Cc1cccc(OCC(=O)NC(=S)Nc2ccccc2N2CCOCC2)c1 | -11.4% (inactive) |  |
| COC(=O)c1ccc(/C=N/N2C(C)CCCC2C)cc1 (stereo unspecified) | -1.75% (inactive) |  |
| O=C(O)c1ccc2c(c1)C(=O)N(NC(=O)c1ccc(O)cc1)C2=O | 1.02% (inactive) |  |
| Cc1cccc(NC(=S)NCCc2ccc(F)cc2)c1C | -1.95% (inactive) |  |
| Cc1ccc(S(=O)(=O)NCCSC(C)(C)C)cc1 |  | 17.8 µM (active) |
| CN(NC(=O)C1CC(=O)N(c2ccccc2)C1)C1=NS(=O)(=O)c2ccccc21 (stereo unspecified) | 21.9% (inactive) |  |
| O=c1oc2ccccc2cc1-c1csc(Nc2ccc(O)cc2)n1 | -10.9% (inactive) |  |
| CCN(CC)CCN(C(=O)c1ccc(N2C(=O)CCC2=O)cc1)c1nc2cc3c(cc2s1)OCO3 |  | 20 µM (active) |
| COCC(C)NC(=O)CSc1nc2nn(-c3ccccc3)c(=O)c-2c2n1CCCCC2 (stereo unspecified) | -4.5% (inactive) |  |
| O=C(N/N=C/c1ccc([N+](=O)[O-])cc1)c1c[nH]c2ccccc12 | 0.458% (inactive) |  |
| CCc1ccc(N2CC(O)=C(c3nc4ccccc4c(=O)[nH]3)C2=N)cc1 | -198% (inactive) |  |
| O=C(CSc1ncn[nH]1)Nc1nsc(-c2ccccc2)n1 | 4.35% (inactive) |  |
| C=CCN(CC=C)S(=O)(=O)c1ccc(C(=O)Nc2nc3c(s2)CCc2ccccc2-3)cc1 | 2.39% (inactive) |  |
| COc1ccc2c(c1)c(=O)c(C(=O)c1ccc(Cl)cc1)cn2CC(=O)Nc1ccc(F)cc1 | -1.25% (inactive) |  |
| CCCCN1C(=O)c2ccc(C(=O)Nc3ccc(S(=O)(=O)N(C)C)cc3)cc2C1=O |  | 1.78 µM (active) |
| CC1CCC(N2CC(=O)N(Cc3ccc4c(c3)OCO4)C(c3ccc(F)cc3)C2=O)CC1 (stereo unspecified) | -13% (inactive) |  |
| O=C(CN1CCN(C(=O)c2cccc(F)c2)CC1)Nc1ccccc1F |  | 12.6 µM (active) |
| O=C(c1ccc(S(=O)(=O)c2ccccc2)cc1)N1CCCCCC1 | -9.72% (inactive) |  |
| CCC(C)CN1CCC(CO)(Cc2ccccc2Cl)CC1 (stereo unspecified) | 6.32% (inactive) |  |
| C=CCN(CC=C)CCOc1ccccc1[N+](=O)[O-] | -17% (inactive) |  |
| C/C=C/c1ccc(OCC(O)CN2CCCCCCC2)c(OC)c1 (stereo unspecified) | -7.83% (inactive) |  |
| CCN1CCN(C(=O)c2ccc(CN(c3ccc(C)c(C)c3)S(C)(=O)=O)cc2)CC1 | -0.172% (inactive) |  |
| O=C(CCl)N(Cc1cccc([N+](=O)[O-])c1)c1cccc(Cl)c1 |  | 0.158 µM (active) |
| OC[C@H]1O[C@@H](n2cnc3c(N[C@H]4CC5CCC4C5)ncnc32)[C@H](O)[C@@H]1O (stereo partly specified) | 6.91% (inactive) |  |
| CCN(CC)CCNC(=O)c1sc2ncn(CC(=O)Nc3ccc(C)c(Cl)c3)c(=O)c2c1C | 4.02% (inactive) |  |
| O=C(CC1SC(=Nc2ccccc2)N(Cc2ccccn2)C1=O)Nc1cccc(Cl)c1 (stereo unspecified) |  | 20 µM (active) |

| SMILES | activity, negative = inhibition | Potency |
| --- | --- | --- |
| N#Cc1ccc(COC(=O)Cn2nnc(-c3ccccc3)n2)cc1 | -12.2% (inactive) |  |
| COC(=O)Cc1c(O)ccn(Cc2cccc(C(F)(F)F)c2)c1=O |  | inactive |
| CCOc1c(OC)cc(C2C(C#N)=C(N)Oc3n[nH]c(-c4ccncc4)c32)cc1OC (stereo unspecified) | 1.31% (inactive) |  |
| CN(C)CCCCCN(C)Cc1cc2ccccc2o1 | 1.86% (inactive) |  |
| O=C(Nc1ccccc1C(=O)N1CCOCC1)c1ccc(CSc2ccccc2)cc1 | 5.23% (inactive) |  |
| CN(CCC1CCOCC1)Cc1cn[nH]c1-c1ccc(-c2ccccc2)cc1 |  | 10 µM (active) |
| Cn1c(CO)cnc1SCc1ccccc1 | 16.3% (inactive) |  |
| Cc1ccc(NC(=S)N(CCCN2CCC(C)CC2)Cc2ccco2)cc1 | -7.69% (inactive) |  |
| Cc1cc2oc(=O)cc(-c3ccccc3)c2c(C)c1/C=C/c1ccc(F)cc1 | 1.81% (inactive) |  |
| CC(CCn1cccn1)NC(=O)CCc1nnc(CCc2ccccc2)o1 (stereo unspecified) | 0.243% (inactive) |  |
| CCOC(=O)c1c(-c2ccccc2)csc1NC(=S)NC(=O)c1ccccc1 | -3.67% (inactive) |  |
| CCOc1ccc(N(CC(=O)OC)S(=O)(=O)c2c(C)noc2C)cc1 | 2.28% (inactive) |  |
| Cc1ccccc1NS(=O)(=O)CCCCC(Cl)(Cl)Cl | -3.72% (inactive) |  |
| O=C(NCc1ccco1)c1ccc(NS(=O)(=O)c2cccc([N+](=O)[O-])c2)cc1 | 6.56% (inactive) |  |
| COc1ccc(NC(=O)/C(Cl)=C(/Cl)S(=O)Cc2ccc(C)cc2)cn1 (stereo unspecified) |  | 5.01 µM (active) |
| Cc1ccc(CN2CCN(Cc3ccc4ncccc4c3)CC2CCO)cc1 (stereo unspecified) | 10.3% (inactive) |  |
| CC(C)(C)C1C/C(=C/c2ccco2)C(=O)/C(=C/c2ccco2)C1 (stereo unspecified) |  | 7.94 µM (active) |
| COc1cc(/C=N/NC(=O)c2ccccc2)ccc1OS(=O)(=O)c1ccccc1 |  | 14.1 µM (active) |
| COC(=O)/C(=C1\Oc2ccc(C(C)(C)C)cc2S1)C(F)(F)F | 0.549% (inactive) |  |
| COc1ccc(/C=C/C(=O)Nc2cccnc2)cc1OC | -11.3% (inactive) |  |
| CC1CN(C(=S)SCC(=O)c2ccccc2)CC(C)O1 (stereo unspecified) | 0.843% (inactive) |  |
| Cc1nn(CC#N)c(=O)n1N(C)c1ncc(C(F)(F)F)cc1Cl | 0.785% (inactive) |  |
| Cc1noc(C)c1-c1nc(CSc2ccc(Cl)cc2)no1 | 10.5% (inactive) |  |
| CSc1nc2ccc(NC(=O)c3c(F)cccc3F)cc2s1 | 1.93% (inactive) |  |
| Nc1ccc(C(=O)OCC(=O)NC2CCS(=O)(=O)C2)cc1[N+](=O)[O-] (stereo unspecified) | -0.662% (inactive) |  |
